Active and inactive are the calls of the source. Unless noted, the rule behind the calls is not given here.

Assay [1] concerns Hepatitis C virus NS3 helicase. Briefly: HCV NS3 helicase inhibitors, primary screen, biochemical, fluorescence polarization, LOPAC1280 library (AID 687035; in the data active = inhibition above about 37%). The note with it: Purified HCV NS3 helicase, Cy5-dT15 ssDNA binding fluorescence polarization; stronger effect = higher value; concentration not given here. For orientation: In fluorescence polarisation assays a small probe gives low polarisation when free and higher when bound to something large.

A short description of assay [2]: Cy5 fluorescence quenching or enhancement artefacts, artefact control for HCV NS3 helicase inhibitor project, biochemical, LOPAC1280 (AID 687037). The note with it: Cy5-DNA-NS3h complex fluorescence interference counterscreen.
Assay [3] is described as follows: Cy5 fluorescence interference with SSB-bound oligo, artefact control for HCV NS3 helicase inhibitor project, biochemical, NIH Clinical Collection, E. coli SSB (AID 743268).
Assay [4] deals with Hepatitis C virus NS3 helicase. Briefly: HCV NS3 helicase inhibitors, primary screen, biochemical, fluorescence polarization, NIH Clinical Collection (AID 743270). The note with it: NS3 helicase binding to Cy5-dT15 DNA, stronger effect = higher value, concentration not given here.
For assay [5], the target named is Single-stranded DNA-binding protein (Escherichia coli (strain K12)) (UniProt P0AGE0). Nature of the assay: E. coli SSB displacement from DNA, counter-screen for HCV NS3 helicase inhibitor project, biochemical, fluorescence polarization, NIH Clinical Collection (AID 743271; in the data active = inhibition above about 28%). The note with it: stronger effect = higher value, concentration not given here. For orientation: The purpose of a counterscreen is to sort out artefacts and off-target activity.

Assay [6] is described as follows: fluorescence interference in NS3h assay format, artefact control for HCV NS3 helicase inhibitor project, biochemical, NIH Clinical Collection (AID 743272).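 Note: HCV NS3 helicase with a Cy5 labelled single stranded DNA probe.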 The note with it: fluorescence interference counterscreen, stronger effect = lower value.
The test system of assay [7] is Neuropilin-2 / VEGF-C interaction (human). Nature of the assay: inhibitors of NRP2–VEGF-C binding, biochemical, microplate binding format, z-score (AID 743281). The note with it: microplate NRP2/VEGF-C binding assay; stronger effect = lower value.
Assay [8] is described as follows: stimulators of nuclear beta-catenin in C2C12, primary screen, imaging, WNT3A-conditioned medium, mouse C2C12, NPC library (AID 1117326; in the data active = nuclear beta-catenin stimulation mostly above about 4.2%, no sharp cut-off; inactive = mostly below about 10%). The note with it: stronger effect = higher value.
The nature of assay [9]: stimulators of insulin release from INS-1E, primary screen, cell-based, 5 mM glucose, NPC library (AID 1117329;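 active = compound raises insulin release from rat beta cells at 5 mM glucose, no numeric limit stated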). The note with it: rat INS-1E insulin secretion, at 10 µM, stronger effect = higher value.
Assay [10] can be described thus: growth inhibition of GSK3B-pretreated HCT116 cells – cell-based, CellTiter-Glo, 0.2 to 20 µM (AID 1117336;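 active = compounds lowering colon cancer cell viability after pretreatment blocking the GSK3B kinase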). The note with it: HCT116 viability after GSK3B inhibitor, at 20 µM, stronger effect = higher value.
Assay [11] can be described thus: inhibition of endothelial tube formation, primary screen, imaging, VEGF stimulated, CD31 staining, tube area, NPC library (AID 1117340;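 active = compound that reduces growth-factor-driven endothelial tube area in a mixed cell culture, no cutoff stated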). The note with it: VEGF-stimulated ADSC/ECFC co-culture, at 10 µM, stronger effect = higher value.
Assay [12] is described as follows: glucagon-like peptide 1 release enhancers, primary assay, NCI-H716 cell line, NPC library (AID 1117341;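 active = compound raises GLP1 secretion from the human gut endocrine cells, with no numeric limit stated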). The note with it: NCI-H716 cells, at 10 µM, stronger effect = higher value.
The nature of assay [13]: HCT116 colon cancer cell growth inhibition, primary screen, CellTiter-Glo luminescence, NPC library (AID 1117342;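 active = compounds that lower survival of HCT116 colon cancer cells in the luminescence readout, no numeric limit stated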). The note with it: at 20 µM (top of the series). Background: Cellular ATP, detected with luciferase, serves as a proxy for viable cell number.
Assay [14] is described as follows: CellTiter-Glo luminescent readout of SW480 viability loss, NPC library primary (AID 1117343;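 active = compounds that lower viability of the colon cancer cells in the luminescence readout, with no numeric limit stated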). The note with it: CellTiter-Glo luminescence; at 20 µM (top of the series).
Assay [15] is described as follows: decreased DLD-1 cellular survival, CellTiter-Glo luminescent readout, NPC compound collection, primary HTS (AID 1117346;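 active = compounds that lower survival of DLD-1 colon cancer cells in the luminescence readout, no cutoff given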). The note with it: DLD-1 viability, CellTiter-Glo luminescence; at 20 µM (top of the series).
The target of assay [16] is 6-phosphogluconate dehydrogenase, decarboxylating (Homo sapiens) (UniProt P52209). Briefly: 6PGD enzyme inhibitors, primary screen, biochemical, human, recombinant enzyme, NADPH absorbance (AID 1159550;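 active = at least 20% inhibition of 6-phosphogluconate dehydrogenase activity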). The note with it: recombinant 6PGD, NADPH absorbance 341 nm; at 10 µM; stronger effect = higher value.
Sequence of 6-phosphogluconate dehydrogenase, decarboxylating (Homo sapiens) (P52209 whole entry, looked up): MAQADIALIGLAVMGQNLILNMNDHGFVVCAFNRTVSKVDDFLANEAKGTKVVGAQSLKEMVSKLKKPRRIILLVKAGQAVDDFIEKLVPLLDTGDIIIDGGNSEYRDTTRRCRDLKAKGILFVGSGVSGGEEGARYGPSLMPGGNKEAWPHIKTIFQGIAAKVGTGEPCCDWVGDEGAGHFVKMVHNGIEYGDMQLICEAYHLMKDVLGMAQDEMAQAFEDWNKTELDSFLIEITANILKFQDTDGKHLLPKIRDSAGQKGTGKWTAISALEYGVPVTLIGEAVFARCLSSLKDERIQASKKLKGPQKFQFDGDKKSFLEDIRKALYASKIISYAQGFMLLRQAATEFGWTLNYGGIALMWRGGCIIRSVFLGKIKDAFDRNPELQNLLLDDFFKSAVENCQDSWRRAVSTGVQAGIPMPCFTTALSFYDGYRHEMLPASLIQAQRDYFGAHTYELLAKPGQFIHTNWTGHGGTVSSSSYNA

As a reminder, the inhibition is the drop in the measured response relative to a control, in per cent. Consider `Clc1ccccc1C(c1ccccc1)(c1ccccc1)n1ccnc1`, for which the inhibition was -2% (inactive) in [1], 5.94% (inactive) in [4], 6.83% (inactive) in [5] and -6.11% (inactive) in assay [16]. Further, the fluorescence ratio (interference) in [2] was 1 (inactive). The fluorescence ratio in [3] and in assay [6] was 0.9 (inactive) throughout. The z-score in assay [7] is 0.266 (inactive). Further, the nuclear beta-catenin stimulation was 1.1% (inactive) in assay [8] (at 10 µM) and 1.7% in assay [8] (stimulation, at 2 µM). Further, the insulin secretion stimulation in assay [9] was 0.9% (inactive). Besides, in assay [10], the viability decrease was 110% (active). The tube area decrease in assay [11] is 73.1% (active). The GLP1 secretion stimulation in assay [12] was 29.1% (active). The inhibition of viability in assay [13] is 113% (active). Moreover, the values for the viability decrease (inhibition) in [14] and in assay [15] were 132% (active) and 101% (active), respectively.
On to `NC/C=C/C(=O)O`, for which the inhibition is -5% (inactive) in assay [1] and 0.304% (inactive) in assay [16]. Further, in assay [2], the fluorescence ratio (interference) is 1 (inactive). Also, the nuclear beta-catenin stimulation in assay [8] (at 10 µM) was 0.3% (inactive); in [8] (stimulation, at 2 µM) it was 1.6%. The insulin secretion stimulation in assay [9] is 1.5% (inactive). Besides, the viability decrease in assay [10] was -42.3% (inactive). Further, in [11], the tube area decrease is -0.5% (inactive). For the same molecule, the GLP1 secretion stimulation in assay [12] was -2.6% (inactive). In addition, the inhibition of viability in assay [13] was 3.67% (inactive). Further, the viability decrease (inhibition) is 11.1% (inactive) in [14] and -6.3% (inactive) in assay [15].
With `COCCc1ccc(OCC(O)CNC(C)C)cc1` (stereo unspecified), the inhibition is 1% (inactive) in assay [1] and -13.3% (inactive) in [16]. Besides, the fluorescence ratio (interference) in assay [2] is 1 (inactive). Also, the nuclear beta-catenin stimulation in [8] (at 10 µM) was 0.8% (inactive); in assay [8] (stimulation, at 2 µM), 1.6%. The insulin secretion stimulation in [9] is 5.6% (inactive). Moreover, in assay [10], the viability decrease is -27.4% (inactive). For the same molecule, the tube area decrease in [11] is -8.1% (inactive). The GLP1 secretion stimulation in assay [12] is -3.5% (inactive). The inhibition of viability in assay [13] was 12.1% (inactive). Besides, the viability decrease (inhibition) is 17.2% (inactive) in assay [14] and -6.3% (inactive) in assay [15].
`CCCCNc1ccc(C(=O)OCCN(C)C)cc1`: the inhibition in [1] was -2% (inactive); in assay [16], -7.63% (inactive). Further, the fluorescence ratio (interference) in assay [2] was 0.9 (inactive). For the same molecule, the nuclear beta-catenin stimulation in [8] (at 10 µM) was 9.2% (inactive); in [8] (stimulation, at 2 µM) it was 3.3%. Besides, the insulin secretion stimulation in assay [9] was 0% (inactive). For the same molecule, the viability decrease in [10] was -26.9% (inactive). In [11], the tube area decrease was 9.8% (inactive). Also, in [12], the GLP1 secretion stimulation is 0.3% (inactive). Also, the inhibition of viability in [13] was 18% (inactive). In addition, the viability decrease (inhibition) in assay [14] is 47% (inactive); in [15], 3.1% (inactive).
Turning to `CC(C)(Oc1ccc(CCNC(=O)c2ccc(Cl)cc2)cc1)C(=O)O`, the inhibition is -2% (inactive) in assay [1] and 4.98% (inactive) in [16]. Further, the fluorescence ratio (interference) in assay [2] was 1.1 (inactive). The nuclear beta-catenin stimulation in [8] (at 10 µM) was 6.1% (inactive); in [8] (stimulation, at 2 µM) it was 5.1%. Further, in assay [9], the insulin secretion stimulation is 0.4% (inactive). Also, in assay [10], the viability decrease was -10.3% (inactive). The tube area decrease in assay [11] was -25.4% (inactive). In addition, in assay [12], the GLP1 secretion stimulation was -1.3% (inactive). Moreover, in [13], the inhibition of viability is 4.05% (inactive). Besides, the viability decrease (inhibition) in assay [14] was -13.9% (inactive); in assay [15], -20.8% (inactive).
As to `CN1Cc2c(N)cccc2C(c2ccccc2)C1` (stereo unspecified), in [2], the fluorescence ratio (interference) was 1 (inactive). The nuclear beta-catenin stimulation is 3.1% (inactive) in assay [8] (at 10 µM) and 1.5% in [8] (stimulation, at 2 µM). Further, the insulin secretion stimulation in assay [9] was 6.6% (inactive). For the same molecule, the viability decrease in assay [10] was -9.2% (inactive). The tube area decrease in assay [11] was 3.2% (inactive). In addition, the GLP1 secretion stimulation in [12] was 0.3% (inactive). The inhibition of viability in [13] was 10% (inactive). In addition, the figures for the viability decrease (inhibition) in assay [14] and in assay [15] were 25.6% (inactive) and 4.2% (inactive), respectively. Moreover, the inhibition in assay [16] is 5.71% (inactive).

For the origin of these results see PubChem BioAssay.
